The campaign covered roughly 6,200 compounds. About 2,900 (47%) were called active. Rule as the data show it: active = inhibition above about 50%; inactive = the rest. The set was probably picked from earlier hits. This is one part of the list.
Test: Mycobacterium tuberculosis growth inhibition, primary screen (AID 1259343)
Settings: inhibition: at 10 µM, active compounds read high; outcome: 10 uM
For `O=C(c1ccc(Cl)cc1Cl)N1CCCC(OCc2ccccc2Cl)C1` (configuration not stated), the inhibition was 20.5% (inactive).
With `c1ccc(-c2cnc(CN3CCSc4ccccc43)o2)cc1` the inhibition was 26% (inactive).
For `COc1ccc(-n2cc(CNCc3ccc4c(c3)OCO4)c(-c3ccccc3Cl)n2)cc1`, the inhibition was 61.7% (active).
For `COc1ccc(Cl)c(NS(=O)(=O)c2cnc(Cl)n2C)c1`, the inhibition was 25.9% (inactive).
For `Cc1cc(N2CCNCC2)nc(-c2cccc(C(F)(F)F)c2)n1`, the inhibition was 94.4% (active).
In the case of `O=C1/C(=C/c2cc3ccccc3o2)Oc2cc(O)ccc21`, the inhibition is reported as 3.03% (inactive).
With `O=C(Nc1cccc(O)c1)c1nn2c(C(F)(F)F)cc(-c3ccccc3)nc2c1Cl` the inhibition was -37.9% (inactive).
For `CCCc1nc(-c2ccc(S(N)(=O)=O)cc2)cs1`, the inhibition was -6.09% (inactive).
For `Cc1cc(C2=NNC(=NC3CCCC3)SC2)c(C)n1Cc1ccco1`, the inhibition was 99.4% (active).
With `O=C(Nc1ccc(N2CCN(C(=O)c3ccc(-c4cccc(Cl)c4)s3)CC2)nc1)c1ccco1` the inhibition was 38.5% (inactive).
With `COc1ccc(NC(=O)C(C)n2cccn2)cc1Cl` (configuration not stated) the inhibition was 8.88% (inactive).
With `Cc1cc(N)n(-c2nc3c(cnn3-c3ccc(C)c(C)c3)c(=O)[nH]2)n1` the inhibition was 33.8% (inactive).
With `COc1cccc(COc2coc(CN3CCCN(S(=O)(=O)c4ccc(OC(F)(F)F)cc4)CC3)cc2=O)c1` the inhibition was 10.6% (inactive).
In the case of `N#CC1=C(NC(=O)c2ccc(COc3ccc(Cl)cc3)cc2)CCC1`, the inhibition is reported as 82.1% (active).
With `Fc1ccc(N2CCN(C[C@H]3CN4CC[C@H]3C[C@@H]4CNC(=S)Nc3ccc(-n4cccn4)cc3)CC2)cc1` the inhibition was 95.6% (active).
For `FC(F)Oc1ccc(-c2n[nH]c(=S)n2N=Cc2ccc3c(c2)OCCO3)cc1`, the inhibition was 85.8% (active).
With `Cn1ccc(NS(=O)(=O)/C=C/c2ccc(Cl)cc2)n1` the inhibition was 41.7% (inactive).
For `COc1cc(C=c2sc(=CC(=O)c3ccco3)[nH]c2=O)cc(Br)c1O`, the inhibition was 91.2% (active).
In the case of `O=c1[nH]c2c(Cl)c(Cl)c(Cl)cc2o1`, the inhibition is reported as 31.7% (inactive).
With `COc1ccc(NS(=O)(=O)c2ccc(Cl)c(Cl)c2)cc1` the inhibition was 86.7% (active).
For `CNc1ccc(C(=O)N2CCOC(COc3ccc(Cl)c(C)c3)C2)cc1` (configuration not stated), the inhibition was 53% (active).
With `CN(CCCc1ccccc1)Cc1nc(C2CC2)no1` the inhibition was 78.2% (active).
With `Cc1ccc(CNc2nccn(-c3cc(C)cc(C)c3)c2=O)cc1` the inhibition was 53.9% (active).
In the case of `Nc1ccc(Oc2ccc(Oc3ccc(N)cc3)cc2)cc1`, the inhibition is reported as 72.7% (active).
With `COc1ccc(CC(=O)Nc2cc(C)nn2-c2nc3c(c(=O)[nH]2)CCC3)cc1OC` the inhibition was 101% (active).
In the case of `Cc1ccc(NC2CCCN(C(=O)c3cc4ccccc4o3)C2)cc1C` (configuration not stated), the inhibition is reported as “inactive”.
With `Cc1cccc(C2(O)CCN(C(=O)CCc3ccccc3)CC2)c1C` the inhibition was 75.2% (active).
In the case of `O=C(NCc1ccc(Cl)cc1)c1cncn1-c1ccc(-c2ccc(F)c(F)c2)cc1`, the inhibition is reported as -2.19% (inactive).
In the case of `COc1cc(OC)c(C2=CCN(C(=O)CC3CCCC3)CC2)c(OC)c1`, the inhibition is reported as 5.97% (inactive).
In the case of `N#Cc1nc(-c2ccc(Cl)cc2)oc1NC1CC1`, the inhibition is reported as 26.7% (inactive).
With `Cc1c(C(=O)NCc2ccc(Cl)c(Cl)c2)sc(=O)n1Cc1ccc(F)cc1` the inhibition was 17.9% (inactive).
For `Cc1[nH]n(-c2ccc(Cl)cc2)c(=O)c1C1=C(c2c[nH]c3ccccc23)C(=O)N(Cc2ccc(F)cc2)C1=O`, the inhibition was 61.5% (active).
In the case of `Cc1ccc(-c2cnc(C(O)c3ccc(Cl)c(F)c3)[nH]2)cc1` (configuration not stated), the inhibition is reported as 42.2% (inactive).
For `Oc1c(Cl)cc(Cl)c(Cl)c1Cc1c(O)c(Cl)cc(Cl)c1Cl`, the inhibition was 102% (active).
In the case of `N#Cc1ccc(NC(=O)Cc2ccc(Cl)c(Cl)c2)cc1`, the inhibition is reported as 17.6% (inactive).
In the case of `Cc1cnc(C(=O)NCc2ccc3c(c2)OCO3)cn1`, the inhibition is reported as 63.5% (active).
In the case of `O=S(=O)(/C=C/c1ccccc1)Nc1ccc(Cl)cc1F`, the inhibition is reported as 81.5% (active).
For `CCCc1cc(=O)[nH]c(-n2nc(C)cc2NC(=O)C(CC)c2ccccc2)n1` (configuration not stated), the inhibition was 102% (active).
For `O=S(=O)(c1ccc(F)cc1)N1CCCC(OCc2cc(F)cc(F)c2)C1` (configuration not stated), the inhibition was 2.58% (inactive).
For `S=C(Nc1ccc(-n2cnnn2)cc1)NC1CC2CCC1C2` (configuration not stated), the inhibition was 103% (active).
For `CCCc1cc(=O)[nH]c(SCCOc2ccc(Br)cc2)n1`, the inhibition was 18.1% (inactive).
For `c1ccc2c(c1)[I+]c1ccccc1-2`, the inhibition was 101% (active).
With `COc1cc(C=Nc2ccc3ncccc3c2)cc(OC)c1OC` the inhibition was -5.15% (inactive).
For `Cc1cc(N2CCCC2)ccc1NC(=O)CCl`, the inhibition was 1.87% (inactive).
For `CN(Cc1cc(Br)ccc1F)C(=O)NCc1ccco1`, the inhibition was -23.8% (inactive).
For `O=C(NCc1ccc(OCC2CC2)nc1)c1cccc2cn[nH]c12`, the inhibition was 79.9% (active).
With `Ic1cccc(-c2nnc(-c3ccccc3)o2)c1` the inhibition was 103% (active).
In the case of `NC(Cc1ccc(C(F)(F)F)cc1)c1csc(Nc2ccccn2)n1` (configuration not stated), the inhibition is reported as 47% (inactive).
With `N#CC1(C(=O)Nc2nc(-c3ccc(Cl)s3)cs2)CCCC1` the inhibition was 89.1% (active).
In the case of `Cc1ccccc1CCNC(=O)Cn1c(-c2cccs2)n[nH]c1=S`, the inhibition is reported as 1.7% (inactive).
In the case of `C=CCn1c(-c2ccc(Cl)cc2Cl)csc1=Nc1cccc(O)c1`, the inhibition is reported as -10.5% (inactive).
For `C(=Nn1c(-c2ccccc2)csc1=NCCc1ccccc1)c1ccccn1`, the inhibition was 21.8% (inactive).
For `Brc1cccc(OCCN2CCc3ccccc3C2)c1`, the inhibition was 38.6% (inactive).
With `CCc1cc(=O)[nH]c(-n2nc(C)cc2NC(=O)C(C)(C)Oc2ccc(Cl)cc2)n1` the inhibition was -31% (inactive).
In the case of `COc1ccc(OCCSC2=Nc3ccccc3C3CC=NN23)cc1` (configuration not stated), the inhibition is reported as 45.9% (inactive).
For `CCCCCCSc1s[nH]c(=O)c1C#N`, the inhibition was “inactive”.
In the case of `CCOC(=O)c1nn(-c2ccc(C(C)C)cc2)c(=O)c2c(N)scc12`, the inhibition is reported as 101% (active).
With `CCc1c(C)nc(-n2nc(C)cc2NC(=O)c2cccc([N+](=O)[O-])c2C)[nH]c1=O` the inhibition was 102% (active).
With `CC(NC(=O)c1ccc2ncsc2c1)C1CC2CCC1C2` (configuration not stated) the inhibition was 5.4% (inactive).
For `CC(NC(=O)CCl)c1cccc2ccccc12` (configuration not stated), the inhibition was 86.2% (active).
In the case of `C=C1/C(=N\OC(=O)Nc2ccc(C)cc2)CC2CC1C2(C)C` (configuration not stated), the inhibition is reported as 86.8% (active).
For `c1cc2c(cc1[C@H]1OC[C@H]3[C@@H]1CO[C@H]3c1ccc3c(c1)OCO3)OCO2`, the inhibition was 49% (inactive).
